The compounds below were run against USP14 (UniProt P54578) (assay: log2 ratio of Biotin-Ahx-Ub-VS probe labelling (fragment/DMSO); higher = less target engagement (more negative = stronger competition), active = hit call of the paper (q ≤ 0.05, log2 ratio ≤ -1)). Conditions: compound concentration: 200 uM; treatment time: 3 h.
Procedure: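 Competitive ABPP in HEK293T cell lysate. Lysates were treated with each chloroacetamide fragment at 200 µM for 3 h, then with Biotin-Ahx-Ub-VS (0.5 µM, 1 h), NeutrAvidin-enriched and analysed by diaPASEF LC-MS/MS. Protein LFQ was median-normalised; average log2 ratio is fragment/DMSO from an unpaired t-test (n=3 treated, n=44 DMSO). Hits: q ≤ 0.05, log2 ratio ≤ -1, unique peptides ≥ 2.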

Chain of USP14 (P54578 whole entry, the tested form may be a part): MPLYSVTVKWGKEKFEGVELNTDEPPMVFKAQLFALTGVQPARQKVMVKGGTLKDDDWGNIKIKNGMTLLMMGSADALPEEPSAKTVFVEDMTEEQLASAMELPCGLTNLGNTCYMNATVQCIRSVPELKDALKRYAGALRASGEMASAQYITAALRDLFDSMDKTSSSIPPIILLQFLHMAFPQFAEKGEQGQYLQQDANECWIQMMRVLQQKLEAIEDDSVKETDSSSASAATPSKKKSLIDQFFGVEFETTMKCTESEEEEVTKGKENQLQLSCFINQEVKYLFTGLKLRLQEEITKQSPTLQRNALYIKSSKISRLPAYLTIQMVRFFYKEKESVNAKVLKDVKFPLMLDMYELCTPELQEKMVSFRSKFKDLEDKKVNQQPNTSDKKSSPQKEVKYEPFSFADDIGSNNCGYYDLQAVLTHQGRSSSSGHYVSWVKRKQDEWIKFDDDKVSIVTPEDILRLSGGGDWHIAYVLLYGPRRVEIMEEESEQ

log2 ratio of Biotin-Ahx-Ub-VS probe labelling, inactive:
O=C(CCl)Nc1cc2c(cc1Cl)OCCCO2 0.135
O=C(CCl)N1CCCC2CCCCC21 (stereo not given) -0.25
O=C(CCl)NC1CCN(C(=O)C2CCCCC2)CC1 -0.0275
Cc1ncc2c(n1)CCN(C(=O)CCl)C2 -0.161
O=C(CCl)N1CCN(C(=O)Nc2ccccc2)CC1 0.127
Cc1cccn2cc(CCNC(=O)CCl)nc12.Cl -0.461
CC(O)CC1CCN(C(=O)CCl)CC1 (stereo not given) -0.442
Cl.O=C(CCl)N1CCC(Cc2nccs2)C1 (stereo not given) -0.2
Cl.Cn1nc2c(c1CNC(=O)CCl)CCCC2 -0.00316
Cc1nc(CC2CCN(C(=O)CCl)CC2)no1 -0.561
Cc1c(NC(=O)CCl)c(=O)n(-c2ccccc2)n1C -0.215
O=C(CCl)N1CCC(O)(Cc2ccc(F)cc2)C1 (stereo not given) 0.271
Cl.O=C(CCl)N1CCc2ncncc2C1 -0.0964
O=C(CCl)Nc1cccc(C(=O)N2CCSCC2)c1 -0.335
CC1(NC(=O)CCl)CCS(=O)(=O)C1 (stereo not given) -0.815
O=C(CCl)NC1CCC(C(F)(F)F)CC1 (stereo not given) -0.454
CC(NC(=O)CCl)c1cccc(Cl)c1 (stereo not given) -0.42
Cl.O=C(CCl)NCc1ccnc(Oc2ccccc2F)c1 -0.153
CNC(=O)Cn1cc(NC(=O)CCl)cn1 -0.154
CCN(C(=O)CCl)C1CCS(=O)(=O)C1 (stereo not given) -0.155
O=C(CCl)NC1(c2ccc3c(c2)OCCO3)CCCC1 -0.293
O=C(CCl)N1CCC(C(=O)N2CCCCCC2)CC1 -0.204
CN1C(=O)c2ccc(NC(=O)CCl)cc2C1=O -0.292
Cc1nnc(C(NC(=O)CCl)c2ccccc2)n1C (stereo not given) 0.163
Cc1cccc(NC(=O)CCl)c1C -0.488
Cl.O=C(CCl)N1CCN(Cc2ccccc2)CC1 -0.745
Cl.O=C(CCl)NC1(c2ncccn2)CCC1 0.108
NC(=O)C(Cc1ccccc1)NC(=O)CCl (stereo not given) -0.156
Cl.O=C(CCl)N1CCn2cncc2C1 -0.259
COc1cc(Cl)c(C)cc1NC(=O)CCl -0.458
CNC(=O)C1CCN(C(=O)CCl)CC1 -0.146
Cl.Cn1ncc2c1CCCC2NC(=O)CCl (stereo not given) -0.227
CCC1c2ccsc2CCN1C(=O)CCl (stereo not given) -0.479
O=C(CCl)N1CCOCC1C1CC1 (stereo not given) -0.212
O=C(CCl)N1CCC[C@@H]1c1ccon1 -0.652
Cl.Cn1ncc2c1CC(NC(=O)CCl)CC2 (stereo not given) 0.136
O=C(CCl)NC1CCC2(CC1)OCCO2 -0.308
O=C(CCl)NCC(=O)N1CCCC1 -0.0869
O=C(CCl)Nc1nc(-c2cccs2)cs1 0.15
N#Cc1ccc(CNC(=O)CCl)cc1 -0.177

— the supplement of paper PMC11732987, “Enantioselective OTUD7B fragment discovery through chemoproteomics screening and high-throughput optimisation” (Communications Chemistry, 2025)
